# Test results taken from PubChem BioAssay (NCI).
# This is part of a sample that, as a whole, favours compounds with a hit. Of some 83,000 tested, about 20% had one in any assay.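 Interpretation: 100, growth as untreated; towards 0, rising growth inhibition; 0, no net growth; 0 to -100, cell death. Compounds scoring below 10 were considered active.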 Activity calls are given as the source filed them.
# Tested on: LOX IMVI melanoma
# Assay: NCI-60 one-dose screen, 48 h (100 = growth as untreated, 0 = no growth, -100 = all killed)
# Details: 10 µM
row,SMILES,growth
1,NC1=CC(=O)C(=O)c2cccnc21,25.9% (inactive)
2,Cc1cn(-c2cc(F)cc(NC(=O)c3ccc(C)c(Nc4nccc(-c5cccnc5)n4)c3)c2)cn1,17% (inactive)
3,C/C(=C/CCC(C)[C@@H]1CC[C@]2(C)C3=C(CC[C@@]12C)[C@@]1(C)CCC(=O)C(C)(C)[C@@H]1CC3)C(=O)O (stereo not given in full),-53.9% (active)
4,CCOC(=O)CN(c1sc(C)c(C)c1C(=O)OCC)S(=O)(=O)c1ccc(C)cc1,87.4% (inactive)
5,Cc1c2c[n+](C(C)C)ccc2c(C)c2c1[nH]c1ccccc12,40.7% (inactive)
6,CC(C)C1=C(O)C2=C(C(=O)C1=O)[C@@]1(C)CCCC(C)(C)[C@@H]1CC2,56.9% (inactive)
7,CN(C)CCC1(c2ccccc2)CCN(C)C1=O (stereo not given),102% (inactive)
8,COc1ccc(/C(C#N)=C/c2ccccc2OC)cc1,37.2% (inactive)
9,COc1cc2c(cc1NC(=O)C(Cl)Cl)-c1ccc(NC(=O)C(Cl)Cl)cc1C2,67% (inactive)
10,Cn1c2ccccc2c2c3[nH][nH]c(=O)c3c3c4ccccc4[nH]c3c21,-30.3% (active)
11,COc1ccc(-c2nn(-c3cccc(Cl)c3)cc2-c2cc(-c3ccccc3)nc(N)n2)cc1,-84.1% (active)
12,COc1ccc(C(=O)c2ccccc2CN2C(=O)c3ccccc3C2=O)cc1,94.3% (inactive)
13,COc1ccc(-c2nn(-c3cccc(Cl)c3)cc2-c2nc(N)[nH]c(=O)c2C#N)cc1,63% (inactive)
14,O=C1/C=C/[C@@H](O)[C@@H]2C[C@@H](O)C[C@H]2/C=C/CCC[C@H](C(F)(F)F)O1,-90.6% (active)
15,O=c1cn[nH]c2ccc(Br)cc12,97.2% (inactive)
16,Cc1c2cnccc2c(C)c2c1oc1ccccc12,42.1% (inactive)
17,COC(=O)C1OC1c1cc([N+](=O)[O-])ccc1OC (stereo not given),93.4% (inactive)
18,CCc1ccc(C2=NN(c3ccc(S(C)(=O)=O)cc3)C(=O)CC2)cc1,35% (inactive)
19,COc1cc2c(cc1NC(=O)C(F)(F)F)-c1ccc(NC(=O)C(F)(F)F)cc1C2,94.2% (inactive)
20,Cc1ccc(S(=O)(=O)N/N=C2\CCCc3ccccc32)cc1,94.8% (inactive)

row,SMILES,growth
1,O=C(c1ccccc1)N(C(=O)c1ccccc1)N1CCCC1,90.9% (inactive)
2,CCOC(=O)C1C(C(=O)OCC)C2C(=O)C3C(C(=O)OCC)C(C(=O)OCC)C3C(=O)C12 (stereo not given),96.6% (inactive)
3,COc1ccc(-c2nn(-c3cccc(Cl)c3)cc2-c2cc(-c3ccccc3)[nH]c(=O)c2C#N)cc1,55.6% (inactive)
4,CN(C)c1ncnc2c1nnn2C1OC(CO)C(O)C1O (stereo not given),9.03% (active)
5,COc1ccccc1-n1c(-c2sc(NC(C)=O)nc2C)n[nH]c1=S,97.5% (inactive)
6,CC(C)(C)OC(=O)CC(S(=O)(=O)c1ccccc1)S(=O)(=O)c1ccccc1,94.7% (inactive)
7,O=C1/C(=C/c2cccc(F)c2)Cc2ccccc21,96.7% (inactive)
8,COc1ccc(/C(=N\N)C(=O)c2ccccc2)cc1 (tested in a mixture with another compound),97.8% (inactive)
9,O=C(Nc1cc([N+](=O)[O-])c2[nH]c(=O)c3ccccc3c2c1)C(F)(F)F,68% (inactive)
10,N#CC1=CC2CN(Cc3ccccc3)C1C1C(=O)N(c3ccccc3)C(=O)C21 (stereo not given),89.2% (inactive)
11,CCN(CCCNc1cc2c(c(N)c1S(=O)(=O)O)C(=O)c1ccccc1C2=O)c1ccccc1,94.7% (inactive)
12,O=C1NC(=O)c2c(CCCSc3nc4ccccc4c(=O)n3CCc3ccccc3)cccc21,81.8% (inactive)
13,COc1ccc(-c2nn(-c3cccc(Cl)c3)cc2-c2c(C#N)c(N)n(N)c(=O)c2C#N)cc1,29.5% (inactive)
14,Nc1nc(-c2cccnc2)nc2c1sc(=S)n2-c1ccccc1,93.7% (inactive)
15,CCOC(=O)C1=CSC2=NC3=C(CCC/C3=C\c3cc(OC)c(OC)c(OC)c3)C(c3cc(OC)c(OC)c(OC)c3)N12 (stereo not given),23% (inactive)
16,CCOC(=O)C1=CSC2=NC3=C(CCC/C3=C\c3ccc(Cl)cc3)C(c3ccc(Cl)cc3)N12 (stereo not given),74.9% (inactive)
17,O=C1CCn2c1c(O)c1ccccc1c2=O,107% (inactive)
18,Cc1ccc(-c2c3c(N)nc(-c4cccnc4)nc3nc3c2c(C)nn3-c2ccccc2)cc1,80.9% (inactive)
19,COc1ccc(-c2nn(-c3cccc(Cl)c3)cc2-c2c(C#N)c(=O)n3[nH]c(-c4ccccc4)nc3c2C#N)cc1,87.6% (inactive)
20,CCOC(=O)/C(=C(\C)N)C1CC(=O)NC1=O (stereo not given),95.7% (inactive)

# Tested on: SK-MEL-28 melanoma
# Assay: as above
# Details: 10 µM
row,SMILES,growth
1,NC1=CC(=O)C(=O)c2cccnc21,83.7% (inactive)
2,Cc1cn(-c2cc(F)cc(NC(=O)c3ccc(C)c(Nc4nccc(-c5cccnc5)n4)c3)c2)cn1,28.2% (inactive)
3,C/C(=C/CCC(C)[C@@H]1CC[C@]2(C)C3=C(CC[C@@]12C)[C@@]1(C)CCC(=O)C(C)(C)[C@@H]1CC3)C(=O)O (stereo not given in full),-83.9% (active)
4,CCOC(=O)CN(c1sc(C)c(C)c1C(=O)OCC)S(=O)(=O)c1ccc(C)cc1,102% (inactive)
5,Cc1c2c[n+](C(C)C)ccc2c(C)c2c1[nH]c1ccccc12,15.7% (inactive)
6,CC(C)C1=C(O)C2=C(C(=O)C1=O)[C@@]1(C)CCCC(C)(C)[C@@H]1CC2,73.4% (inactive)
7,CN(C)CCC1(c2ccccc2)CCN(C)C1=O (stereo not given),103% (inactive)
8,COc1ccc(/C(C#N)=C/c2ccccc2OC)cc1,51.8% (inactive)
9,COc1cc2c(cc1NC(=O)C(Cl)Cl)-c1ccc(NC(=O)C(Cl)Cl)cc1C2,-54.7% (active)
10,Cn1c2ccccc2c2c3[nH][nH]c(=O)c3c3c4ccccc4[nH]c3c21,29.3% (inactive)
11,COc1ccc(-c2nn(-c3cccc(Cl)c3)cc2-c2cc(-c3ccccc3)nc(N)n2)cc1,83.8% (inactive)
12,COc1ccc(C(=O)c2ccccc2CN2C(=O)c3ccccc3C2=O)cc1,114% (inactive)
13,COc1ccc(-c2nn(-c3cccc(Cl)c3)cc2-c2nc(N)[nH]c(=O)c2C#N)cc1,90.4% (inactive)
14,O=C1/C=C/[C@@H](O)[C@@H]2C[C@@H](O)C[C@H]2/C=C/CCC[C@H](C(F)(F)F)O1,-8.65% (active)
15,O=c1cn[nH]c2ccc(Br)cc12,123% (inactive)
16,Cc1c2cnccc2c(C)c2c1oc1ccccc12,110% (inactive)
17,COC(=O)C1OC1c1cc([N+](=O)[O-])ccc1OC (stereo not given),109% (inactive)
18,CCc1ccc(C2=NN(c3ccc(S(C)(=O)=O)cc3)C(=O)CC2)cc1,50.7% (inactive)
19,COc1cc2c(cc1NC(=O)C(F)(F)F)-c1ccc(NC(=O)C(F)(F)F)cc1C2,103% (inactive)
20,Cc1ccc(S(=O)(=O)N/N=C2\CCCc3ccccc32)cc1,105% (inactive)

row,SMILES,growth
1,O=C(c1ccccc1)N(C(=O)c1ccccc1)N1CCCC1,114% (inactive)
2,CCOC(=O)C1C(C(=O)OCC)C2C(=O)C3C(C(=O)OCC)C(C(=O)OCC)C3C(=O)C12 (stereo not given),105% (inactive)
3,COc1ccc(-c2nn(-c3cccc(Cl)c3)cc2-c2cc(-c3ccccc3)[nH]c(=O)c2C#N)cc1,71% (inactive)
4,CN(C)c1ncnc2c1nnn2C1OC(CO)C(O)C1O (stereo not given),12.6% (inactive)
5,COc1ccccc1-n1c(-c2sc(NC(C)=O)nc2C)n[nH]c1=S,117% (inactive)
6,CC(C)(C)OC(=O)CC(S(=O)(=O)c1ccccc1)S(=O)(=O)c1ccccc1,105% (inactive)
7,O=C1/C(=C/c2cccc(F)c2)Cc2ccccc21,105% (inactive)
8,COc1ccc(/C(=N\N)C(=O)c2ccccc2)cc1 (tested in a mixture with another compound),102% (inactive)
9,O=C(Nc1cc([N+](=O)[O-])c2[nH]c(=O)c3ccccc3c2c1)C(F)(F)F,114% (inactive)
10,N#CC1=CC2CN(Cc3ccccc3)C1C1C(=O)N(c3ccccc3)C(=O)C21 (stereo not given),102% (inactive)
11,CCN(CCCNc1cc2c(c(N)c1S(=O)(=O)O)C(=O)c1ccccc1C2=O)c1ccccc1,102% (inactive)
12,O=C1NC(=O)c2c(CCCSc3nc4ccccc4c(=O)n3CCc3ccccc3)cccc21,105% (inactive)
13,COc1ccc(-c2nn(-c3cccc(Cl)c3)cc2-c2c(C#N)c(N)n(N)c(=O)c2C#N)cc1,91.6% (inactive)
14,Nc1nc(-c2cccnc2)nc2c1sc(=S)n2-c1ccccc1,116% (inactive)
15,CCOC(=O)C1=CSC2=NC3=C(CCC/C3=C\c3cc(OC)c(OC)c(OC)c3)C(c3cc(OC)c(OC)c(OC)c3)N12 (stereo not given),67.2% (inactive)
16,CCOC(=O)C1=CSC2=NC3=C(CCC/C3=C\c3ccc(Cl)cc3)C(c3ccc(Cl)cc3)N12 (stereo not given),99.5% (inactive)
17,O=C1CCn2c1c(O)c1ccccc1c2=O,107% (inactive)
18,Cc1ccc(-c2c3c(N)nc(-c4cccnc4)nc3nc3c2c(C)nn3-c2ccccc2)cc1,68.2% (inactive)
19,COc1ccc(-c2nn(-c3cccc(Cl)c3)cc2-c2c(C#N)c(=O)n3[nH]c(-c4ccccc4)nc3c2C#N)cc1,115% (inactive)
20,CCOC(=O)/C(=C(\C)N)C1CC(=O)NC1=O (stereo not given),98% (inactive)
